The list is not random: actives were taken first. Their share in the collection is about 9.2%.
NPC1 prom act = activators of NPC1 promoter. Huh7 NPC1 promoter luciferase reporter, 24 h. Potency, µM (titrated, usually from 9.22 µM), for inactives: top-dose activation, hits mostly activators. hit rate 2.4% among 320,000; note: % of control where 0% means no effect; nearly all actives have a fitted effect of over 60% in size
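Readout is luciferase luminescence, reflecting NPC1 promoter activation in stably transfected Huh7 cells after 24 h compound exposure at 37 °C in reduced-serum medium with 10% FBS.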
ELG1 genotox = genotoxicity induction in ELG1-luciferase HEK293T cells; AID 504466; HEK293T ELG1-luciferase reporter, luminescence, 16 h; hit rate 1.3% among 330,000; Potency, µM (highest dose often 46 µM), inactives show top-dose activity change, positive = activation, most hits filed as activators; note: % of control where 0% means no effect; nearly all actives have a fitted effect of over 60% in size
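After overnight (16 hr) compound treatment at 37 °C, ELG1-luciferase HEK293T cells were lysed with ONE-Glo; luminescence quantified 30 min later at room temperature.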
SMN2 splice enh = increases expression of the SMN2 splice variant; HEK293 SMN2-luciferase splicing reporter, luminescence, 30-36 h; Potency, µM (top dose mostly 46.1 µM), inactives show at the highest dose activity change, positive = activation, actives largely listed as activators; hit rate 2.8% among 210,000; AID 1458; note: % of control where 0% means no effect; nearly all actives have a fitted effect of over 55% in size
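HEK293 cells carry an SMN2 minigene-luciferase reporter in which exon 7 inclusion puts luciferase in frame. Cells were seeded at 2000 cells/well, attached for 10-12 hours, then exposed to compounds for 30-36 hours at 37C before ONE-Glo luminescence.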
FLuc counter = counter-screen for miR-21 project: firefly luciferase inhibitors or activators; P08659; purified FLuc, Km substrates, luminescence inhibition; Potency, µM (titrated, usually from 57.5 µM), without a hit: at the highest dose activity change, negative = inhibition, actives largely listed as inhibitors; hit rate 6.9% among 360,000;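 note: plate controls were vehicle for no effect and reference inhibitor for full effect; nearly all actives have a fitted effect of over 55% in size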
Target sequence (P08659 whole entry, looked up): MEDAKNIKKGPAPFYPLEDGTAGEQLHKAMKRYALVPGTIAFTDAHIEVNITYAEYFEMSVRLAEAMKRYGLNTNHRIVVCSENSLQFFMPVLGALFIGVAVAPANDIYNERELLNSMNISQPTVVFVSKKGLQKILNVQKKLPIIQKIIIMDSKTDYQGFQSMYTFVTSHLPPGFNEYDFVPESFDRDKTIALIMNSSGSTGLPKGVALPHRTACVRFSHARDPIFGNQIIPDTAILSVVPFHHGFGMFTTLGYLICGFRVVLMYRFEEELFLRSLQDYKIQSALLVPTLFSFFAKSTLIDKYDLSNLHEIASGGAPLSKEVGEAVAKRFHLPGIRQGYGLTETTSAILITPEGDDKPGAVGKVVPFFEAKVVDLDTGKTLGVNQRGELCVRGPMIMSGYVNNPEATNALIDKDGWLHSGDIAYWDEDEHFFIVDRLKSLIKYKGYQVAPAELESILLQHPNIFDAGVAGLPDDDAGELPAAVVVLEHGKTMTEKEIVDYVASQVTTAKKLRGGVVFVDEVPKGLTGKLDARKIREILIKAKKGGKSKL
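Purified P. pyralis luciferase (10nM final) with 10uM D-luciferin and 10uM ATP (Km levels) in 50mM Tris acetate pH 7.5, 10mM Mg acetate, 0.01% Tween-20, 0.05% BSA; qHTS 6-point titration, ~60 µM downward; luminescence read.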
ELG1 repair inh = ELG1-dependent DNA repair inhibition | HEK293T ELG1-luciferase reporter, luminescence, 16 h; DNA damage induced by 5-fluorouridine | Potency, µM (top dose mostly 46.1 µM), without a hit: top-dose activity change, negative = inhibition, most hits filed as inhibitors | hit rate 2.3% among 330,000 | AID 504467; note: % is set by controls: 0 for no effect and ±100 for the full control effect; nearly all actives have a fitted effect of over 55% in size
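5-Fluorouridine DNA damage + compound/DMSO, 2,000 cells/well, 16 h, 37 °C/5% CO2. ONE-Glo, 30 min RT, luminescence. Readout = decrease in reporter signal.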
Rab9 prom act = Rab9 promoter activation. Huh7 Rab9 promoter-luciferase reporter, luminescence, 24 h. AID 485297. Potency, µM (titrated, usually from 9.22 µM), inactives show top-dose activation, negative = inhibition, actives largely listed as activators. hit rate 2.8% among 320,000; note: % of control where 0% means no effect; nearly all actives have a fitted effect of over 60% in size
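Cells were plated at 1500 per well in reduced-serum medium with 10% FBS and left 2 h. Compound in DMSO was then added for 24 h at 37 °C. Reporter signal was read by luminescence after 10 min with luciferase detection reagent.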
The depositor's hits bear a star; ? = inconclusive; . = no result shown; [ ] = another dose, or the depositor's remark. Calls come from the whole dose curve; as a rule, active = well fitted curve in the direction sought with a large enough effect; inconclusive = small, poorly fitted or top-dose-only effect, or another doubt; inactive = no such curve, though single readings can be large; an effect the other way counts as inactive or inconclusive. Potency is the fitted concentration of half-maximal effect.

SMILES	NPC1 prom act	ELG1 genotox	SMN2 splice enh	FLuc counter	ELG1 repair inh	Rab9 prom act
C=C(C)C1Cc2c(ccc(C(=O)O)c2O)O1 (centres undefined)	.	.	2%	.	.	.
COc1ccc(/C=C2\Oc3cc(OC(=O)N4CCOCC4)ccc3C2=O)cc1	28%	-8%	.	6.7µM*	?	-1%
CN(/N=C/c1ccncc1)c1cnc2ccccc2n1	?	2%	11µM*	4.8µM*	?	4µM*
CN(C)CCn1c(=S)[nH]c2ccccc2c1=O	14%	5%	11%	0%	2%	1%
CCCS(=O)(=O)N1CCCC(C(=O)NCC(OC)OC)C1 (centres undefined)	-2%	-6%	-37%	2%	?	1%
CCOC(=O)c1ccc2c(c1)[nH]c(=S)n2CC	18%	21µM*	.	19µM*	?	?
Cc1ccc(CCNC(=O)c2ccc3nc(N4CCC(C)CC4)sc3c2)cc1	.	.	0%	-14%	.	.
O=C(Nc1ccc(F)cc1)N1CCCCCC1	13%	17%	.	-19%	?	8%
CCN(CC)C(=O)Oc1ccc2c(c1)O/C(=C\c1ccco1)C2=O	?	12%	.	3µM*	?	?
Nc1c(-c2ccccc2)cnc2c(-c3ccccc3)cnn12	0.32µM*	0.73µM*	.	0.24µM*	?	0.11µM*
Cn1c(N)c(C(=O)/C=C/c2ccccc2)c(=O)[nH]c1=O	?	?	.	17µM*	?	?
CCOc1cc(/C=N/Nc2cccc(C(=O)O)c2)ccc1OCC(=O)N1CCCCC1	4µM*	?	11µM*	21µM*	?	4.5µM*
Cc1cc(SC(C)C(=O)Nc2ncc(Cl)cc2Cl)nc2ccccc12 (centres undefined)	-2%	-5%	3.5µM*	-11%	?	0%
COc1ccc(-c2cc3ccc(OC)cc3cn2)cc1	0.28µM*	?	.	0.19µM*	?	0.32µM*
OCCCNc1c2c(nc3cc(-c4ccc(Cl)cc4)nn13)CCC2	0%	5%	.	12µM*	-13%	0%
COc1cc(NC(=O)C2CCCCC2)c2ncccc2c1	6%	2%	-6%	15µM*	14%	16%
Oc1ccc(/C=C/c2nc(-c3ccccc3O)n(-c3ccccc3)n2)cc1	-4%	0%	-16%	17µM*	-7%	5%
Nc1c2c(nc3ccc(Br)cc13)N(C1CCCCC1)CC2	-2%	-8%	-10%	?	6%	-4%
Cc1noc(C)c1COc1ccccc1C(=O)N1CCN(c2cccc(C(F)(F)F)c2)CC1	-31%	-2%	.	4%	0%	-12%
CN(C(=O)COC(=O)C12CC3CC(CC(Cl)(C3)C1)C2)c1ccccc1	.	-6%	.	.	-29%	.
COc1cc(/C=C(\C#N)c2nc3ccc(C)cc3[nH]2)c([N+](=O)[O-])cc1OC	-1%	-1%	-25%	-5%	?	-1%
c1coc(-c2nnc(-c3ccc4c(c3)OCO4)o2)c1	2µM*	8.2µM*	18µM*	6.7µM*	?	?
CCCc1cc2c(=O)c(-c3nc4ccccc4s3)c(COCC(=O)O)oc2cc1O	2%	6%	51%	9.5µM*	?	?
Cc1c2cnn(CC(=O)O)c(=O)c2c(C)n1Cc1ccccc1	2%	6%	0%	8%	-3%	-1%
COC(=O)Cc1c(C)nc2nc(NCc3ccc(Br)cc3)[nH]n2c1=O	.	.	5%	?	.	.
SMILES	NPC1 prom act	ELG1 genotox	SMN2 splice enh	FLuc counter	ELG1 repair inh	Rab9 prom act
Cc1cccc2[nH]c(-c3ccc(NC(=O)c4ccco4)cc3)nc12	2.2µM*	?	14µM*	4.8µM*	?	1µM*
O=[N+]([O-])c1cccnc1NCCc1ccccc1	?	?	.	11µM*	?	3.2µM*
COc1cccc(NC(=O)Cc2ccccc2)c1	11%	12%	-18%	-19%	?	2%
COc1ccc(NC(=O)C2CCCO2)c(OC)c1 (centres undefined)	-1%	0%	.	-2%	5%	17%
COc1cccc(Nc2nnc(SCc3nc4ccccc4s3)s2)c1	?	15%	-11%	13µM*	?	?
Cc1nnc(SC(C)C(=O)Nc2ncc(Cl)cc2Cl)n1Cc1ccccc1 (centres undefined)	3%	-1%	-6%	-1%	-3%	0%
Cc1ccc2oc(C(=O)Nc3nnc(CC(C)C)s3)c(C)c2c1	10%	?	.	-8%	?	20%
CN(C)C(=O)COC(=O)c1ccccc1Nc1ccc(SC(F)F)cc1	?	?	13µM*	27µM*	?	?
COc1ccccc1C1C(C(C)=O)=C(C)N=c2s/c(=C\c3cc(OC)c(OC)c(OC)c3)c(=O)n21 (centres undefined)	-8%	1%	19%	-2%	23µM*	-2%
CC(=O)N(C)c1ccc(NC(=O)Nc2ccccc2C)cc1	?	21µM*	13µM*	12µM*	?	2.8µM*
CCOc1ccc(Br)cc1C1=CC(=O)C[C@H](c2ccc(OC)cc2)C1	-26%	1%	.	4%	-29%	2%
Cc1cc(/C=C2\NC(=S)NC2=O)c(C)n1-c1cccnc1	21%	10%	.	9.5µM*	?	?
O=C(CNC(=O)N1CC(=O)Nc2ccccc21)Nc1cc(Cl)ccc1Cl	1%	0%[9.26 µM]	.	0%	7%	6%
CSc1ccccc1NC(=O)c1ccc(N2CCCC2=O)cc1	?	?	.	15µM*	?	?
CCc1cccc(C)c1NC(=O)Cn1c(=O)n(-c2ccc(C)cc2)c(=O)c2c1cnn2C	.	.	3%	4%	.	.
COc1ccc(/C=C/C(=O)N(C)C2CCCCC2)cc1Br	16%	?	?	24µM*	?	22%
CN(Cc1c(F)cccc1Cl)C(=O)CNC(=O)c1cccs1	4µM*	?	.	?	?	?
CCN(CC)c1ccc(/C=N/Nc2nc3ccccc3[nH]2)c(O)c1	-30%	?	-73%	7.6µM*	?	-28%
COc1ccc(/C=N\NC(=O)c2ccccc2)cc1COc1ccccc1	-8%	-10%	.	-20%	?	0%
CSc1ccccc1OCc1cc(C(=O)N2CCN(c3ccccc3)CC2C)no1 (centres undefined)	?	13%	.	15µM*	?	4.5µM*
Cc1ccc(CNC(=O)C2CCCN(S(=O)(=O)c3ccc4c(ccn4C)c3)C2)cc1 (centres undefined)	.	.	.	-2%	.	.
NC(=S)N/N=C1\CC(c2ccc3c(c2)OCCO3)Oc2ccc(F)cc21 (centres undefined)	-3%	-6%	.	?	-15%	-1%

Source: PubChem BioAssay (National Center for Advancing Translational Sciences (NCATS))
